These results are taken from PubChem BioAssay (Tox21).

Test [1] can be described thus: qHTS assay for small molecule agonists of the p53 signaling pathway (AID 651631; calls by dose curve; further: nearly all actives have a fitted effect of over 15% in size; further: potency means the concentration at half of the fitted maximal effect). In outline:
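HCT-116 cells carrying a stable p53 response element–beta-lactamase reporter were plated, rested 5 h at 37 °C, then exposed to compound in DMSO for 16 h at 37 °C; reporter activity was read as FRET substrate fluorescence after 2 h at room temperature.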
In general terms: Quantitative high-throughput screening tests each substance at several concentrations.

The nature of test [2]: qHTS assay for small molecules that induce genotoxicity in human embryonic kidney cells expressing luciferase-tagged ATAD5 (AID 651632). Further: nearly all actives have a fitted effect of over 15% in size. The method, boiled down: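 Test compounds were delivered by pin tool onto HEK293T reporter cells (2,000/well) expressing ATAD5 fused to luciferase. After 16 hr at 37C, 5% CO2, Amplite was added for 30 min at room temperature and luminescence was measured.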

Test [3] in a line: qHTS assay for small molecule agonists of the p53 signaling pathway - cell viability (AID 651633; calls by dose curve; further: nearly all actives have a fitted effect of over 30% in size; further: potency means the concentration at half of the fitted maximal effect). The method, boiled down:
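p53RE-bla cells were treated with compound for 16 hours at 37 C. Cytotoxicity was then measured as CellTiter-Glo luminescence after 30 min at room temperature.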

The nature of test [4]: qHTS assay for small molecules that induce genotoxicity in human embryonic kidney cells expressing luciferase-tagged ATAD5 - cell viability (AID 651634; calls by dose curve; further: nearly all actives have a fitted effect of over 25% in size). In outline:
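Quantitative high-throughput format. HEK293T cells expressing ATAD5 fused to luciferase were plated at 2,000 cells/well and treated 15.5 hr with compound versus DMSO. Viability was determined by fluorescent live-cell protease substrate, 30 min at 37C.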

Test [5] can be described thus: qHTS assay for small molecule disruptors of the mitochondrial membrane potential - cell viability (AID 720634; calls by dose curve; further: nearly all actives have a fitted effect of over 20% in size; further: potency means the concentration at half of the fitted maximal effect). The method, boiled down:
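Same-well counter-screen: following the MMP dye addition, CellTiter-Glo was added to 1 hr compound-treated HepG2 cells and luminescence read after 30 min at room temperature.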

A short description of test [6]: qHTS assay for small molecule disruptors of the mitochondrial membrane potential (AID 720635). Further: potency means the concentration at half of the fitted maximal effect. In outline: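 HepG2 cells exposed to compound 1 hr at 37C, then Mito-MPS dye 30 min. Ratio read of aggregate (540/590 nm) versus monomer (490/535 nm) fluorescence.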
Test [7] in a line: qHTS assay to test for compound auto fluorescence at 590 nm (red) in HepG2 cells (AID 720674). In outline: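 HepG2 cells, 2,000 per well in MEM with 10% FBS, attached overnight at 37 C, then got 23 nL compound or DMSO. After 1 hr at 37 C, 5% CO2, red fluorescence was read at 540/590 nm against Rose Bengal sodium as reference.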
Test [8] can be described thus: qHTS assay to test for compound auto fluorescence at 460 nm (blue) in HEK293 cells (AID 720678). In outline:
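After cell attachment (4-5 hr, 37C), compounds were pinned onto HEK293 monolayers in 10% dialyzed FBS medium. The blue channel (405/460 nm) was read following overnight culture. Equivalency was calculated against triamterene.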

A short description of test [9]: qHTS assay to test for compound auto fluorescence at 590 nm (red) in HEK293 cells (AID 720679). In outline: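 Plates of HEK293 cells (10% dialyzed FBS) are treated with 23 nL compound or DMSO vehicle after a 4-5 hr attachment period, incubated overnight at 37C, and read for red fluorescence at 540/590nm.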
Test [10] is described as follows: qHTS assay to test for compound auto fluorescence at 535 nm (green) in HEK293 cells (AID 720680).
Test [11] can be described thus: qHTS assay to test for compound auto fluorescence at 460 nm (blue) in HEK293 cell free culture (AID 720681). The method, boiled down:
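Compounds were added to cell-free DMEM with 10% FBS and fluorescence read directly. The blue channel used 405 nm excitation and 460 nm emission, with triamterene as the reference fluorophore.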

A short description of test [12]: qHTS assay to test for compound auto fluorescence at 535 nm (green) in HEK293 cell free culture (AID 720682). In outline: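 Read-out: 485/535 nm fluorescence intensity, calibrated against fluorescein. Medium only (DMEM + 10% FBS, no cells); test compound or DMSO vehicle added by pintool before plate reading.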
Test [13] in a line: qHTS assay to test for compound auto fluorescence at 590 nm (red) in HEK293 cell free culture (AID 720683). In outline: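 Cell-free wells of DMEM with 10% FBS received compound, and intrinsic fluorescence was read at excitation/emission 540/590 nm. Values expressed as equivalence to Rose Bengal sodium.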
Test [14] can be described thus: qHTS assay to test for compound auto fluorescence at 460 nm (blue) in HepG2 cell free culture (AID 720685). The method, boiled down: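 Cell-free plates of MEM plus 10% FBS received 23 nL compound or DMSO vehicle; blue-channel (405/460 nm) intensity scored against triamterene as reference fluorophore.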
Test [15] can be described thus: qHTS assay to test for compound auto fluorescence at 535 nm (green) in HepG2 cell free culture (AID 720686).
Test [16] in a line: qHTS assay to test for compound auto fluorescence at 460 nm (blue) in HepG2 cells (AID 720687). Further: potency means the concentration at half of the fitted maximal effect. The method, boiled down:
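HepG2 cells in MEM with 10% FBS, attached overnight at 37 C, were exposed to compound or DMSO for 1 hr at 37 C, 5% CO2. Blue fluorescence was read at 405/460 nm, with triamterene as reference fluorophore.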

Test [17] addresses Glucocorticoid receptor (Homo sapiens) (UniProt P04150). Put plainly: qHTS assay to identify small molecule agonists of the glucocorticoid receptor (GR) signaling pathway (AID 720691; active means well fitted activation curve with a large enough effect in the signal ratio in the repeat runs, not every such curve was filed as active; the % refers to the signal ratio). The following applies: GR-bla HeLa, beta-lactamase reporter ratio, 18 h; activation: at 62.4 µM (top of the series). The method, boiled down:
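A HeLa cervical cancer line expressing GR and a glucocorticoid response element-driven beta-lactamase gene is treated with compounds for 18 h; LiveBLAzer B/G FRET substrate is then applied and fluorescence read.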

For test [18] the target is unchanged. Put plainly: qHTS assay to identify small molecule antagonists of the glucocorticoid receptor (GR) signaling pathway (AID 720692; active means well fitted inhibition curve with a large enough effect in the signal ratio in the repeat runs, not every such curve was filed as active; the % refers to the signal ratio; further: potency means the concentration at half of the fitted maximal effect). In outline:
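GRE-bla HeLa line, dex-stimulated (5 nM final). Compound exposure 18 h, 37 C. Beta-lactamase FRET read after 2 h RT substrate.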

Test [19] can be described thus: qHTS assay to test for compound auto fluorescence at 535 nm (green) in HepG2 cells (AID 720675).
The nature of test [20]: qHTS assay to test for compound auto fluorescence at 590 nm (red) in HepG2 cell free culture (AID 720684). In outline: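 Rose Bengal sodium served as the reference for red signal. Test compounds were dispensed into serum-containing MEM (10% FBS) without cells, and plates were read at 540/590 nm.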

“And” between values parts separate entries of the source, which are not always exact repeats. Equal entries are not always repeated. Inconclusive results are not listed. Some compounds were tested as several samples or in several runs, with calls that do not always agree. The source made the active and inactive calls. Unless noted, the call rests on the fitted dose curve; in most records, active means well fitted curve in the direction sought with a large enough effect in the repeat runs; inconclusive means weak or mixed curves; inactive means no such curve, though single readings can be large; an effect the other way counts as inactive or inconclusive.
Tags describe the fitted curve by direction and shape or compound fluorescence and quenching.

Glucocorticoid receptor (Homo sapiens), sequence (P04150 whole entry, looked up): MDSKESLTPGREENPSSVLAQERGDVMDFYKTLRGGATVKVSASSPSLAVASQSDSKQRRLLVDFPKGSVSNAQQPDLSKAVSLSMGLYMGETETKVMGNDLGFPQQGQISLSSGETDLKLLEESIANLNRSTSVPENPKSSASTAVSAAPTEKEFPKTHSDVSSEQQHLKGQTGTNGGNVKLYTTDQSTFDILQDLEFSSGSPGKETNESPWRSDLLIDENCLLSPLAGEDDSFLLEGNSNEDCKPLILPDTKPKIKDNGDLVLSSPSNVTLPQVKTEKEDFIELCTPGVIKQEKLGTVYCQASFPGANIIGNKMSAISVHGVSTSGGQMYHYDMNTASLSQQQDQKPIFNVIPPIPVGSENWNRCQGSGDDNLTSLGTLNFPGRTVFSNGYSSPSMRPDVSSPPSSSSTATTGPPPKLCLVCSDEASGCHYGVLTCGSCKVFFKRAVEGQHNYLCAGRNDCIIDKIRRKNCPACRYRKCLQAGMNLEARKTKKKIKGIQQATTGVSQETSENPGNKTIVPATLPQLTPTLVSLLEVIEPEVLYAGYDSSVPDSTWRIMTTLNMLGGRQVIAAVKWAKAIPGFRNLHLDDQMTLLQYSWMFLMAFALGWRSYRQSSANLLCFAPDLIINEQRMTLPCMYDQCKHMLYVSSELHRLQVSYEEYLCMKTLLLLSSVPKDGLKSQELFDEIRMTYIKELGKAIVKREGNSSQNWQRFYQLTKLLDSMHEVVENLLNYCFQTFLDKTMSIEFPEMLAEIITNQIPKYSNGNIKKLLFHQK

For the compound `CCCCCCCCCCCCCCCC(=O)OC[C@H](COP(=O)([O-])OCC[N+](C)(C)C)OC(=O)CCCCCCCCCCCCCCC`, the Potency result in test [1], in [2], in test [3], in [4], in test [5] and in test [6] was “inactive” each time. Further, the Potency result in [8], in [11], in test [14], in [15], in [16] and in test [17] was “inactive” each time. The Potency result in [18] is “inactive”. The call in test [7], in test [9], in test [10], in test [12] and in [13] was inactive.

For `CCCOC(=O)c1ccc(O)cc1`, the Potency entry in test [1], in [2], in test [3], in test [4], in [19] and in test [8] was “inactive” each time. Besides, the Potency result in [11], in test [14], in test [15], in test [16] and in test [17] was “inactive” in each case. Further, the outcome in [7], in [9], in test [10], in [12], in test [13] and in [20] was inactive.

With `COc1cc(/C=C/C(=O)CC(=O)/C=C/c2ccc(O)c(OC)c2)ccc1O`, the Potency is 13.3 µM (active) and 13.8 µM (active) in test [1]; 18.8 µM (active) and 54.8 µM (active) in [3]; 11.9 µM (active) and 21.8 µM (active) in [5]; 750 nM (active) and 1.68 µM (active) and 548 nM (active) in [6]; 39.8 µM [fluorescent] (active) in test [16]; 23.9 µM (active) and inactive in test [18]. Moreover, the Potency result in test [2], in [4], in [8], in [11], in test [15] and in [17] was “inactive” each time. Moreover, the compound was called inactive in test [7], in test [9], in [10], in test [13] and in [20].

Regarding `CC1(C)S[C@@H]2[C@H](NC(=O)[C@H](N)c3ccc(O)cc3)C(=O)N2[C@H]1C(=O)O`, the Potency result in test [1], in [2], in test [3], in test [4], in test [5] and in test [6] was “inactive” in each case. The Potency result in [15] and in test [16] was “inactive” throughout. Further, the result in [7], in [9], in test [10], in [12], in test [13] and in [20] was inactive.

`O=C1[O][Bi][O]c2ccccc21`: the Potency entry in [1], in test [2], in [3], in test [4], in test [5] and in test [6] was “inactive” throughout. Besides, the compound was classed as inactive in test [12].

For `C=C(Nc1ccc(OCC)cc1)Nc1ccc(OCC)cc1`, the Potency entry in test [1], in test [2], in test [3], in test [4], in test [5] and in test [8] was “inactive” each time. Besides, the Potency result in [11], in [14], in test [15] and in test [16] was “inactive” each time. Moreover, the compound was classed as inactive in [7], in test [9], in [10], in [12], in test [13] and in [20].

`CN[C@@H]1[C@@H](O[C@H]2O[C@H](CO)[C@@H](N)[C@H](O)[C@H]2O)O[C@H]2C[C@@H](N)[C@@H](O[C@H]3[C@H](O)[C@@H](O)[C@H](N)C[C@@H]3N)O[C@@H]2[C@@H]1O`: the Potency result in test [1], in [2], in test [3], in test [4], in test [5] and in [19] was “inactive” throughout. Moreover, the Potency result in [8], in test [11], in test [14], in test [15], in test [16] and in test [17] was “inactive” throughout. Further, the Potency result in [18] is “inactive”. Moreover, the outcome in test [7], in test [9], in test [10], in test [12], in test [13] and in test [20] was inactive.
